Data reported in PubChem BioAssay AID1159580 (chemical genetic matrix, 2015).
“And” between values parts separate entries of the source, which are not always exact repeats. Equal entries are not always repeated. Screen size: about 5,500 compounds; about 2,000 (36%) were called active. Inconclusive results (about 18%) are left out. The list shows a part of the results. Unmarked numbers belong to inactive results. Cut-off read from the data, not from the text of the source: active = normalized growth mostly below about 0.91 (no sharp cut-off); inconclusive = no clear call, values can overlap the other calls; inactive = mostly above about 0.92.

Assay: chemical genetic growth profiling, strain panel (AID 1159580);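 note: tested at 20 µM; growth read once vehicle control cultures reached saturation at 30 °C; 1 = growth at the plate median or of vehicle wells; lower values mean less growth of the strain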
Conditions: S. cerevisiae deletion strains, growth OD

CC(=O)OC[C@@]1(O)C[C@@]23CCC4c5ccoc5CC[C@]4(C)C2CC[C@@H]1C3 (some centres not stated)
normalized growth (locus YAL013W, strain DEP1, stronger effect = lower value): 0.985 | normalized growth (locus YAL021C, strain ccr4, stronger effect = lower value): 1.03 | normalized growth (locus YAL026C, strain drs2, stronger effect = lower value): 0.901 (active) | normalized growth (locus YAL030W, strain snc1, stronger effect = lower value): 1.02 | normalized growth (locus YBL061C, strain skt5, stronger effect = lower value): 0.988 | normalized growth (locus YBR009C, strain hhf1, stronger effect = lower value): 0.97 | normalized growth (locus YBR021W, strain FUR4, stronger effect = lower value): 0.964 | normalized growth (locus YBR023C, strain chs3, stronger effect = lower value): 0.953 | normalized growth (locus YBR171W, strain sec66, stronger effect = lower value): 0.986 | normalized growth (locus YBR229C, strain ROT2, stronger effect = lower value): 0.998 | normalized growth (locus YBR231C, strain swc5, stronger effect = lower value): 1.01 | normalized growth (locus YBR279W, strain paf1, stronger effect = lower value): 1.02 | normalized growth (locus YCL011C, strain gbp2, stronger effect = lower value): 0.998 | normalized growth (locus YCL016C, strain dcc1, stronger effect = lower value): 0.975 | normalized growth (locus YCL029C, strain bik1, stronger effect = lower value): 0.963 | normalized growth (locus YCL061C, strain MRC1, stronger effect = lower value): 0.98 | normalized growth (locus YCL069W, strain vba3, stronger effect = lower value): 1 | normalized growth (locus YCR088W, strain abp1, stronger effect = lower value): 0.997 | normalized growth (locus YDL005C, strain med2, stronger effect = lower value): 1.02 | normalized growth (locus YDL035C, strain GPR1, stronger effect = lower value): 0.899 | normalized growth (locus YDL040C, strain nat1, stronger effect = lower value): 1 | normalized growth (locus YDL074C, strain BRE1, stronger effect = lower value): 0.88 | normalized growth (locus YDL101C, strain DUN1, stronger effect = lower value): 0.986 | normalized growth (locus YDL134C, strain PPH21, stronger effect = lower value): 0.973 | normalized growth (locus YDL185W, strain tfp1, stronger effect = lower value): 0.968 | normalized growth (locus YDL192W, strain arf1, stronger effect = lower value): 0.932 | normalized growth (locus YDR001C, strain nth1, stronger effect = lower value): 1 | normalized growth (locus YDR069C, strain doa4, stronger effect = lower value): 1.02 | normalized growth (locus YDR101C, strain arx1, stronger effect = lower value): 0.965 | normalized growth (locus YDR137W, strain rgp1, stronger effect = lower value): 0.805 (active) | normalized growth (locus YDR150W, strain NUM1, stronger effect = lower value): 0.948 | normalized growth (locus YDR159W, strain sac3, stronger effect = lower value): 0.991 | normalized growth (locus YDR162C, strain NBP2, stronger effect = lower value): 0.97 | normalized growth (locus YDR195W, strain ref2): 0.993 | normalized growth (locus YDR297W, strain sur2, stronger effect = lower value): 1.01 | normalized growth (locus YDR318W, strain mcm21, stronger effect = lower value): 0.911 (active) | normalized growth (locus YDR334W, strain swr1, stronger effect = lower value): 1.01 | normalized growth (locus YDR335W, strain msn5, stronger effect = lower value): 1 | normalized growth (locus YDR388W, stronger effect = lower value): 0.977 | normalized growth (locus YDR392W, strain spt3, stronger effect = lower value): 0.576 (active) | normalized growth (locus YDR502C, strain sam2, stronger effect = lower value): 0.956 | normalized growth (locus YEL003W, strain gim4, stronger effect = lower value): 1 | normalized growth (locus YEL037C, strain rad23, stronger effect = lower value): 0.992 | normalized growth (locus YEL061C, strain CIN8 (second series), stronger effect = lower value): 1 | normalized growth (locus YEL061C, strain CIN8, stronger effect = lower value): 0.986 | normalized growth (locus YER015W, strain faa2, stronger effect = lower value): 1.01 | normalized growth (locus YER016W, strain bim1, stronger effect = lower value): 0.996 | normalized growth (locus YER110C, stronger effect = lower value): 0.95 | normalized growth (locus YER111C, strain swi4, stronger effect = lower value): 0.995 | normalized growth (locus YER155C, strain BEM2 (second series), stronger effect = lower value): 0.987 | normalized growth (locus YER155C, strain BEM2, stronger effect = lower value): 0.972 | normalized growth (locus YER167W, strain BCK2, stronger effect = lower value): 0.929 | normalized growth (locus YFR010W, strain ubp6, stronger effect = lower value): 0.985 | normalized growth (locus YGL078C, strain dbp3, stronger effect = lower value): 0.966 | normalized growth (locus YGL086W, strain mad1, stronger effect = lower value): 0.931 | normalized growth (locus YGL167C, strain pmr1, stronger effect = lower value): 1 | normalized growth (locus YGL173C, strain kem1, stronger effect = lower value): 1.03 | normalized growth (locus YGL227W, strain vid30, stronger effect = lower value): 1.01 | normalized growth (locus YGL240W, strain doc1, stronger effect = lower value): 1 | normalized growth (locus YGL248W, strain PDE1, stronger effect = lower value): 0.98 | normalized growth (locus YGL253W, strain hxk2, stronger effect = lower value): 0.91 (active) | normalized growth (locus YGR078C, strain PAC10, stronger effect = lower value): 0.934 | normalized growth (locus YGR135W, strain pre9, stronger effect = lower value): 0.95 | normalized growth (locus YGR229C, strain SMI1, stronger effect = lower value): 0.804 (active) | normalized growth (locus YGR252W, strain gcn5, stronger effect = lower value): 0.912 | normalized growth (locus YHR013C, strain ard1, stronger effect = lower value): 1.19 [resistant] (active) | normalized growth (locus YHR027C, strain rpn1, stronger effect = lower value): 1.01 | normalized growth (locus YHR030C, strain SLT2, stronger effect = lower value): 0.943 and 0.867 | normalized growth (locus YHR079C, strain IRE1 (second series), stronger effect = lower value): 0.924 (active) | normalized growth (locus YHR079C, strain IRE1, stronger effect = lower value): 0.918 | normalized growth (locus YHR094C, strain hxt1, stronger effect = lower value): 0.96 | normalized growth (locus YHR129C, strain ARP1, stronger effect = lower value): 0.985 | normalized growth (locus YHR142W, strain chs7, stronger effect = lower value): 0.846 (active) | normalized growth (locus YHR200W, strain rpn10, stronger effect = lower value): 0.96 | normalized growth (locus YIL066C, strain RNR3, stronger effect = lower value): 0.981 | normalized growth (locus YIL073C, strain SPO22, stronger effect = lower value): 0.991 | normalized growth (locus YIL125W, strain kgd1, stronger effect = lower value): 0.965 | normalized growth (locus YIR030C, strain dcg1, stronger effect = lower value): 0.974 | normalized growth (locus YJL092W, strain hpr5, stronger effect = lower value): 1 | normalized growth (locus YJL095W, strain BCK1 (second series), stronger effect = lower value): 1.01 | normalized growth (locus YJL095W, strain BCK1, stronger effect = lower value): 0.909 and 0.89 | normalized growth (locus YJL115W, strain asf1, stronger effect = lower value): 1.01 | normalized growth (locus YJL129C, strain trk1, stronger effect = lower value): 0.984 | normalized growth (locus YJL134W, strain LCB3, stronger effect = lower value): 0.973 | normalized growth (locus YJL154C, strain vps35, stronger effect = lower value): 1 | normalized growth (locus YJL164C, strain tpk1, stronger effect = lower value): 0.973 | normalized growth (locus YJL166W, strain qcr8, stronger effect = lower value): 0.996 | normalized growth (locus YJL168C, strain set2, stronger effect = lower value): 0.983 | normalized growth (locus YJL187C, strain SWE1 (second series), stronger effect = lower value): 0.961 | normalized growth (locus YJL187C, strain SWE1, stronger effect = lower value): 1.01 | normalized growth (locus YJR043C, strain POL32, stronger effect = lower value): 0.954 | normalized growth (locus YJR066W, strain TOR1, stronger effect = lower value): 0.825 (active)
